The sample as a whole holds a higher share of hits than the screen did.
Giardia FBPA inh = Giardia lamblia aldolase inhibition. A8B2U2. purified Giardia FBPA. Potency, µM (doses to about 59.6 µM), actives largely listed as inhibitors. 290,000 tested, 0.71% active. AID 2451; further: nearly all actives have a fitted effect of over 55% in size
Target sequence (A8B2U2 whole entry, looked up): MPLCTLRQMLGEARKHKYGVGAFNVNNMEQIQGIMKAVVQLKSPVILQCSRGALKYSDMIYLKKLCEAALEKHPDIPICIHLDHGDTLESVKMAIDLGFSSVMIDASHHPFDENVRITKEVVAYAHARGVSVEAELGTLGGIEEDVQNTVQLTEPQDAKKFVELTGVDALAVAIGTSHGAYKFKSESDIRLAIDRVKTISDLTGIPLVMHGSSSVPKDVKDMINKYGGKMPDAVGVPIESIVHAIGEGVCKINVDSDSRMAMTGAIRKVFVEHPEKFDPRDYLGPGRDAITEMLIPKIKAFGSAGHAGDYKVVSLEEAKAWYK
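40 nM FBPA preincubated 10 min at RT with compound (up to 57.5 uM final), then substrate plus GAPDH/TPI/NAD/arsenate coupling and diaphorase/resazurin added. Fluorescence read after 20 min at RT, 525/598 nm.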
Sm TGR block = inhibitors of Schistosoma mansoni thioredoxin glutathione reductase; Potency, µM (series often up to 114 µM), actives largely listed as inhibitors; Q962Y6; 360,000 tested, 3% active; purified TGR, DTNB reduction, TNB absorbance 405 nm; further: nearly all actives have a fitted effect of over 60% in size
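TGR 20 nM + NADPH 100 uM (dispensed conc.), cpd preinc 15 min RT; start with NADPH (500 uM addition) then DTNB (15 mM addition). Kinetic TNB absorbance, 405 nm filter. Four-parameter Hill fit across titration.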
LmPK inh = LmPK (Leishmania mexicana) enzyme inhibition. Q27686. purified LmPK, Kinase-Glo ATP luminescence, 1 h. Potency, µM (highest dose often 57.5 µM), hits mostly inhibitors. 290,000 tested, 0.37% active
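Purified LmPK (0.1 nM) converted ADP (0.1 mM) to ATP with PEP (0.5 mM) in imidazole buffer pH 7.2 with KCl and MgCl2, 1 h at room temperature. ATP was read by Kinase-Glo luminescence; data normalized to uninhibited and no-enzyme controls.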
TbPYK inhibitor = inhibitors of Trypanosoma brucei pyruvate kinase; TbPYK enzyme, Kinase-Glo Plus ATP luminescence, 45 min; 410,000 tested, 0.12% active; Potency, µM (highest dose often 76.8 µM), actives largely listed as inhibitors; Q57TT1; further: nearly all actives have a fitted effect of over 50% in size
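ADP (130 uM final) triggers the TbPYK reaction after compound addition; incubation is 45 min at room temperature. Kinase-Glo Plus is then added and luminescence imaged. Normalized data are fitted to concentration-effect curves.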
CHX counter = counter-screen hit for Shiga toxin inhibitors, cycloheximide; cell reporter, cycloheximide protein synthesis inhibition counterscreen; max response, %; 300,000 tested, 12% active; AID 2314; in the data active means max response mostly above about 13%, no sharp cut-off; inactive means mostly below about 14%; further: read at 38.3 µM for the half of the compounds with a filed dose
Shiga toxin inh = Shiga toxin inhibition; Vero cells, Shiga toxin protein synthesis inhibition reporter; inhibition, % at 38.7 µM; 290,000 tested, 9.2% active; in the data active means inhibition mostly above about 28%, no sharp cut-off; inactive means mostly below about 43%
Of the large screens only hits and unclear results are named; the others gave an inactive call. Unless noted, the call rests on the fitted dose curve; in most records, active means well fitted curve in the direction sought with a large enough effect; inconclusive means small, poorly fitted or top-dose-only effect, or another doubt; inactive means no such curve, though single readings can be large; an effect the other way counts as inactive or inconclusive.

CCOc1ccc(-c2cc3c(=O)n(Cc4nc(-c5cccc(OC)c5OC)oc4C)ccn3n2)cc1Cl	none (no result: Giardia FBPA inh, LmPK inh, CHX counter, Shiga toxin inh)
O=C(COC(=O)c1ccccn1)c1ccc([N+](=O)[O-])cc1	Shiga toxin inh 41
Cc1ccc(OCC(=O)Nc2ccc3oc(=O)ccc3c2)c(C)c1	none (no result: Giardia FBPA inh)
CCOC(=O)C1CCCN(C(=O)CCS(=O)(=O)c2cc3c(cc2Cl)NC(=O)CO3)C1 (configuration not stated)	none (no result: Giardia FBPA inh, LmPK inh, CHX counter, Shiga toxin inh)
Cc1ccc(-c2nc3ccc([N+](=O)[O-])cc3[nH]2)cc1	Giardia FBPA inh inconclusive, CHX counter 16.0, Shiga toxin inh 123.7
Cc1ncccc1C(=O)N1CCCC(C(=O)c2ccc3c4c(cccc24)CC3)C1 (configuration not stated)	none
COc1cccc2cc(C(=O)Oc3ccccc3)c(=O)oc12	none
Cc1cccc(NC(=O)CCNC(=O)c2ccc(Br)cc2)c1	CHX counter 26, Shiga toxin inh 82
CCn1cnc2cc(NCc3cccc(OC)c3O)ccc21	CHX counter 44, Shiga toxin inh 112
O=C1CSC(=S)N1/N=C/c1c(F)cccc1F	Sm TGR block 8.91µM
CSc1ccc(CNCC(O)c2ccccc2)cc1 (configuration not stated)	CHX counter 22
O=C(OCc1cn([C@H]2CN(C(=O)c3cccs3)[C@@H](c3ccc(Cl)cc3)C[C@@H]2O)nn1)c1ccccc1	none (no result: Giardia FBPA inh, Sm TGR block, LmPK inh, CHX counter, Shiga toxin inh)
O=C(c1ccc(-c2ccc([N+](=O)[O-])cc2)o1)N1CCCCC1	Sm TGR block 45µM, CHX counter 43, Shiga toxin inh 93
CCCCc1ccc(NC(=O)c2cc3c(=O)n4ccccc4nc3n2C)cc1	none (no result: Giardia FBPA inh, LmPK inh, CHX counter, Shiga toxin inh)
CC(=O)c1ccc(NC(=O)c2nc(-c3ccccc3)n(-c3ccc(C)cc3)n2)cc1	none (no result: Giardia FBPA inh, LmPK inh, CHX counter, Shiga toxin inh)
COc1ccc(NC(=O)CSc2ccccc2)c([N+](=O)[O-])c1	CHX counter 60.2, Shiga toxin inh 98.8
O=C(CCC(=O)Nc1ccccc1)N/N=C/C=C/c1ccccc1	CHX counter 10.0
c1ccc(-c2cc(-c3ccccc3)on2)cc1	TbPYK inhibitor inconclusive, CHX counter 35, Shiga toxin inh 67
OCCSc1nnc(Nc2ccccc2)s1	CHX counter 38, Shiga toxin inh 87
CCOC(=O)c1cccc(NC(=O)c2ccco2)c1	CHX counter 41, Shiga toxin inh 28
NC(=O)c1ccsc1NC(=O)CCS(=O)(=O)c1ccccc1	none
COc1ccc(N/C=C/C(=O)C(C)(C)C)cc1	CHX counter 31.3, Shiga toxin inh 93.0
O=c1[nH]c(=O)n(-c2ccccc2F)c(O)c1/C=C1\C=Nc2ccccc21	CHX counter 6.6
CCCCSCCCNC(=O)CN1C(=O)c2cccnc2Oc2ccc(Cl)cc21	none (no result: Giardia FBPA inh, LmPK inh, CHX counter, Shiga toxin inh)
C#CCSC1=C(C#N)C(c2cccs2)C(C(=O)OCC)=C(C)N1 (configuration not stated)	Sm TGR block inconclusive, CHX counter 24
O=C(NCCc1ccc(Cl)cc1)C1COc2ccccc2C1 (configuration not stated)	none (no result: Giardia FBPA inh, LmPK inh, CHX counter, Shiga toxin inh)
COc1ccc(/C=C/C(=O)Nc2ccccc2C(F)(F)F)cc1OC	none
COc1cc(/C=N/c2oc(C)c(C)c2C#N)cc(Br)c1O	Sm TGR block 11µM
CC1(C(=O)NS(=O)(=O)Cc2cccc(Cl)c2)CCN1C(=O)Cc1cccs1 (configuration not stated)	none (no result: Giardia FBPA inh, Sm TGR block, LmPK inh, CHX counter, Shiga toxin inh)
FC(F)(F)c1cccc(NCc2n[nH]c(=S)n2C2CCCCC2)c1	LmPK inh inconclusive, TbPYK inhibitor 13µM
CCOc1cccc(C(=O)Nc2nccs2)c1	CHX counter 30, Shiga toxin inh 69
CCOc1ccccc1NC(=O)N1CCN(Cc2nc3ccc(C)cc3o2)CC1	none (no result: Giardia FBPA inh, LmPK inh, CHX counter, Shiga toxin inh)
Cc1cc(NC(=S)Nc2ccc(C)c(Cl)c2)n[nH]1	Giardia FBPA inh inconclusive, Sm TGR block 7.1µM, CHX counter 68, Shiga toxin inh 133
COC(=O)c1scc(C)c1NC(=O)/C=C/C(=O)O	Sm TGR block 1.4µM
NC(=O)C1CCN(C(=O)c2ccc3c(c2)N(Cc2cccc(Cl)c2)C(=O)c2ccccc2S3(=O)=O)CC1	none (no result: Giardia FBPA inh, LmPK inh, CHX counter, Shiga toxin inh)
Cc1ccc(CNC(=O)c2cn(C3CCCCC3)c(=O)c3c2c2ccccc2n3C)o1	Sm TGR block 10µM
Cc1ccc(NC(=O)CCCCCN2C(=O)[C@@H]3Cc4ccccc4CN3C2=O)c(Cl)c1	none (no result: Giardia FBPA inh)
CS(=O)(=O)Nc1cccc(NC(=O)C2Cc3c(-c4cccc(F)c4)ccnc3O2)c1 (configuration not stated)	none (no result: Giardia FBPA inh, Sm TGR block, LmPK inh, CHX counter, Shiga toxin inh)
Cc1ccc2oc(-c3ccco3)nc2c1	CHX counter 42, Shiga toxin inh 101
COc1ccc2c(=O)cc(-c3ccccc3F)oc2c1	CHX counter 41, Shiga toxin inh 54
Cc1ccc(NC(=O)C2CCN(S(C)(=O)=O)CC2)cc1Cl	none (no result: Shiga toxin inh)
CCOc1ccc(OCC)c(Nc2nc3ccc(C(=O)c4ccccc4)cc3n3cnnc23)c1	none (no result: Giardia FBPA inh, LmPK inh, CHX counter, Shiga toxin inh)
COc1cccc(COCC(O)CN2CCC(C(N)=O)CC2)c1 (configuration not stated)	none
COc1ccc2oc(=O)c(-c3nnc(NCc4ccco4)s3)cc2c1	Sm TGR block inconclusive, CHX counter 31.1, Shiga toxin inh 62.5
c1ccc(-c2cn3c4c(sc3n2)CCCC4)cc1	LmPK inh 14µM, CHX counter 12
CCCCOc1ccc(C(=O)NCC(c2ccc(Cl)cc2)N2CCOCC2)cc1 (configuration not stated)	none (no result: Giardia FBPA inh, LmPK inh, CHX counter, Shiga toxin inh)
CCOc1ccc(C(=O)Nc2cccc(NC(=O)c3ccc(C(C)(C)C)cc3)c2)cc1Br	none (no result: Giardia FBPA inh, LmPK inh, CHX counter, Shiga toxin inh)
CCOC(=O)C1=CC[C@@H](c2ccco2)N(S(=O)(=O)c2ccc(C)cc2)[C@H]1C(=O)OCC	Sm TGR block 31.6µM (no result: Giardia FBPA inh, LmPK inh, CHX counter, Shiga toxin inh)
COc1ccc(C(=O)NCC2OCCc3ccccc32)c(O)c1 (configuration not stated)	CHX counter 23, Shiga toxin inh 47
COc1ccc(C)cc1Nc1nc(N)c2ccccc2n1	Giardia FBPA inh inconclusive, CHX counter 28, Shiga toxin inh 55
Cc1cc(N)n(-c2cc(C)c3ccccc3n2)n1	LmPK inh inconclusive, CHX counter 46, Shiga toxin inh 79
Cc1ccc(N=Nc2ccc(N)cc2C)c(S(N)(=O)=O)c1	Giardia FBPA inh inconclusive, CHX counter 65, Shiga toxin inh 94
O=C(NCc1cccs1)C1CC(c2ccc(Cl)cc2)=NO1 (configuration not stated)	CHX counter 12.6
O=C(NCCc1cccs1)C1CC(c2c(Cl)cccc2Cl)=NO1 (configuration not stated)	CHX counter 39.8
CCCOc1cccc(C(=O)Nc2ccc(Br)cc2F)c1	CHX counter 42, Shiga toxin inh 68
COc1cc(OC)c(NC(=O)C2CCCN(c3ncnc4c3nc3n4CCCCC3)C2)cc1Cl (configuration not stated)	none (no result: Giardia FBPA inh, LmPK inh, CHX counter, Shiga toxin inh)
Cc1ccc(NC(=O)Cn2c(=O)n(Cc3ccc4c(c3)OCO4)c(=O)c3ccc(C(=O)NC4CCCCC4)cc32)c(C)c1	Sm TGR block inconclusive (no result: Giardia FBPA inh, LmPK inh, CHX counter, Shiga toxin inh)

Screening results deposited in PubChem BioAssay by National Center for Advancing Translational Sciences (NCATS).
